Screens deposited in PubChem BioAssay by National Center for Advancing Translational Sciences (NCATS).
hERG WT inh: inhibitors of human wildtype KCNH2 potassium channel; Q12809; U2OS, BacMam KCNH2, thallium flux FluxOr; active compounds read low; activity change, % at 1.84 µM; actives 0.37% (n = 340,000); AID 720551;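 active = maximum activity change below -70%; inconclusive = maximum activity change between -70% and -50%; inactive = maximum activity change above -50%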
Target sequence (Q12809 whole entry, looked up): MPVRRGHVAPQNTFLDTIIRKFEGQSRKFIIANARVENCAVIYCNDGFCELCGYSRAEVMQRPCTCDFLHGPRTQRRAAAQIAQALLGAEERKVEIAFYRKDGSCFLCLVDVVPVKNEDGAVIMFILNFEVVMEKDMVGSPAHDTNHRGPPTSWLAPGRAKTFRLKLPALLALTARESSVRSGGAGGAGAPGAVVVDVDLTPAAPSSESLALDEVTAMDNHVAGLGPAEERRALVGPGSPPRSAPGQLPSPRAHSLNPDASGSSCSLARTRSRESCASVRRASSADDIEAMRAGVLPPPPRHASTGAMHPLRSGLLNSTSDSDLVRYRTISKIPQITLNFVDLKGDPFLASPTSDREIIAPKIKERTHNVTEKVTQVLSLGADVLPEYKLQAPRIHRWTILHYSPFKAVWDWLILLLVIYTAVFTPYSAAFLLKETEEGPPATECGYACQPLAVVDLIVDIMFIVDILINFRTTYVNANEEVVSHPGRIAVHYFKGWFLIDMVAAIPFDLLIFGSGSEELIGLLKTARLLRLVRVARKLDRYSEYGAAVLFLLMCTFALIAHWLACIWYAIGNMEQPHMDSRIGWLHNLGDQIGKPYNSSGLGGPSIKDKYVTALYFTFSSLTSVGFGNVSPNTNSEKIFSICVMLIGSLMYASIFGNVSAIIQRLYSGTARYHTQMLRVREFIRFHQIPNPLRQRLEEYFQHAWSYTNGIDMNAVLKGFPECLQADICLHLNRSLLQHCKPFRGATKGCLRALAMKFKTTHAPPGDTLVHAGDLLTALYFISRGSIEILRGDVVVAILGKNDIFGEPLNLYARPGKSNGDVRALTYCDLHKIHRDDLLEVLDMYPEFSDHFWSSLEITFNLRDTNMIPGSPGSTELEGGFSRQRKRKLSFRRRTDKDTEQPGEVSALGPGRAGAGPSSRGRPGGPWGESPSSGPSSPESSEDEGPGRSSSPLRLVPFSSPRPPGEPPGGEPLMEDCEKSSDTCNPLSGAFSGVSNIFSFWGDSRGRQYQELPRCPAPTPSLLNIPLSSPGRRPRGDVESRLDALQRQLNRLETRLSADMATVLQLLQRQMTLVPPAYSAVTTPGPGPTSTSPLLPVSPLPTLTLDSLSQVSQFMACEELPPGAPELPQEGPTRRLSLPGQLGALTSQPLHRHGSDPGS
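U2OS cells were transduced with wild-type KCNH2 virus (2.03 x 10^8 / mL) for 4 h at room temperature, then cultured overnight at 37 C. Thallium flux was read with FluxOr dye. Rate constants were normalized to DMSO controls.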
S-ASM inh: inhibitors of human secretory acid sphingomyelinase | P17405 | placental ASM, HMU-PC fluorogenic substrate, 60 min | Potency, µM (series often up to 57.5 µM), actives largely listed as inhibitors | actives 0.006% (n = 340,000)
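qHTS format. ASM enzyme prepared from human placenta hydrolyses the fluorogenic substrate HMU-PC0 (9 uM final) over 60 min at 37 °C after a 10 min compound preincubation.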
uPA generation: inhibitors of cell surface uPA generation; cell surface uPA generation assay, qHTS; Potency, µM (series often up to 38.3 µM), usual class: inhibitors; actives 0.31% (n = 330,000); active = well fitted inhibition curve with a large enough effect; inconclusive = small, poorly fitted or top-dose-only effect; inactive = no such curve, though single readings can be large or run the other way; tested in mouse RAW 264.7 cells; also: nearly all actives have a fitted effect of over 55% in size
KCNH2 3.1 block: KCNH2 3.1 (human) potassium channel inhibition; U2OS KCNH2 3.1, thallium flux FluxOr; active compounds read low; activity change, % (tested at about 1.8 µM); actives 0.95% (n = 340,000); AID 720553;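 active = maximum activity change below -70%; inconclusive = maximum activity change from -70% to -50%; inactive = maximum activity change above -50%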;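 also: thallium influx rate constant from kinetic fluorescence after stimulation buffer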
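Measured as rate of thallium-driven FluxOr signal in transduced U2OS cells carrying the 3.1 channel, read kinetically for 2 min upon stimulation; values are rate constants scaled to DMSO control wells.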
Mm-Cpn inhibitor: M. maripaludis TRiC chaperonin inhibition. actives 0.031% (n = 330,000). purified Mm-Cpn ATPase, ADP Transcreener TR-FRET. Potency, µM (highest dose often 76.9 µM), usual class: inhibitors; also: nearly all actives have a fitted effect of over 80% in size
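Measured: ADP formation by purified Mm-CPN. Conditions: 25 nM protein, 10 uM ATP, Tris pH 7.4 with Mg2+, K+ and DTT, 37°C for 30 min. Detection: Transcreener HTRF after 30 min at room temperature.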
p53 reactivator: restores transcriptional activity of mutant p53 | H1299 p53-A138V BP100-luciferase reporter, luminescence, 24 h | Potency, µM (series often up to 92.2 µM), actives largely listed as activators | actives 0.063% (n = 320,000) | AID 504706; also: nearly all actives have a fitted effect of over 45% in size
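p53-null H1299 cells stably carrying temperature-sensitive p53-A138V and a BP100-luciferase reporter were pinned with compounds (4-point, 1:5 series) and held 24 hrs at 37 deg C. Luminescence was read 10 min after detection reagent.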
Numbers stand for hits; 0 = inactive; ? = inconclusive; - = no result shown; [ ] = another dose, or the depositor's remark. This is a sample that favours compounds with a hit; in the whole collection about 1.4% have one here. Unless noted, calls follow the shape of the dose curve; as a rule, active = well fitted curve in the direction sought with a large enough effect; inconclusive = small, poorly fitted or top-dose-only effect, or another doubt; inactive = no such curve, though single readings can be large; an effect the other way counts as inactive or inconclusive.

SMILES	hERG WT inh	S-ASM inh	uPA generation	KCNH2 3.1 block	Mm-Cpn inhibitor	p53 reactivator
O=C(c1ccccc1NS(=O)(=O)c1ccc([N+](=O)[O-])cc1[N+](=O)[O-])N1O[C@@H]2C=C[C@H]1C2	0	0	?	0	0	0
O=C(NCCS(=O)(=O)c1ccc(Cl)cc1)c1ccc(F)cc1	0	0	0	0	0	0
O=C(CNC(=O)c1ccccc1Br)N/N=C/c1cc(Br)ccc1O	0	0	?	0	0	?
Cc1cc(Cl)c2oc(C(=O)N3CCN(c4ccncc4)CC3)c(C)c2c1	-138	0	0	0	-	-
COc1ccc(Cl)cc1N(CC(=O)NCc1ccccn1)S(=O)(=O)c1ccc(C)cc1	0	-	-	0	-	-
Cc1ccc(C(=O)Nc2ccccc2N2CCCCC2)cc1[N+](=O)[O-]	0	0	0	-83	?	0
COc1ccc(S(=O)(=O)Nc2cccc(-c3ccc4nncn4n3)c2)cc1F	-	0	2.8µM	0	0	0
CCCCCN1C=CC=C/C1=C\C=C(C#N)C#N	0	0	0	0	0	0
Cc1ccc(C(=O)NCC(c2ccc(F)cc2)N2CCOCC2)cc1S(=O)(=O)N1CCOCC1 (stereo not given)	0	0	0	0	-	-
OCC1(CCc2ccccc2)CCN(Cc2cc(Cl)ccc2O)CC1	0	0	0	0	0	0
O=C(NCCCc1ccccn1)C1CCC(=O)N(Cc2cccc(F)c2)C1 (stereo not given)	0	0	0	0	0	0
CCOc1ccc(CN(CCO)CCO)cc1[N+](=O)[O-]	0	0	0	-76.1	0	0
Cc1ccccc1COc1ccc(/C=N/NC(=O)c2nnn(-c3nonc3N)c2CN2CCC(C)CC2)cc1	0	0	0	?	?	0
CCOc1ccc(OCCCCN2CCCC2)cc1	0	0	0	0	0	0
COC(=O)[C@]1(C)N[C@H](CN(C)S(=O)(=O)c2ccc(OC(F)(F)F)cc2)[C@@H]2C(=O)N(C)C(=O)[C@@H]21	0	0	0	-	0	0
COCCCn1c(=O)c2ccccc2n(Cc2ccc(C)cc2)c1=O	0	0	0	-123	0	-
O=C(N/N=C/c1cc(Cl)ccc1O)c1ccccc1Br	0	0	4.5µM	0	0	?
C/C(=N\Nc1nc(C)cc(-c2ccccc2)n1)c1ccc(C)o1	0	0	0	0	0	0
O=C(NCCCN1CCOCC1)c1ccccc1N1C(=O)[C@@H]2Cc3c([nH]c4ccccc34)C(c3ccc(F)cc3)N2C1=O (stereo not given in full)	0	0	0	-82	?	0
CCNCCC(CCC(C)C)c1ccc2c(c1)OCO2 (stereo not given)	-79	0	0	-99	0[15.4 µM]	0
Cc1ccc(S(=O)(=O)N2CCN(c3ccc(C(F)(F)F)cc3[N+](=O)[O-])CC2)cc1	0	0	0	0	0	0
CCOc1ccccc1NC(=O)CCc1c(C)nn(-c2ccc(N3CCCCC3)nn2)c1C	0	0	0	0	0	?
CC(C)c1ccc(NC(=O)C2CCN(C(=O)[C@@H]3Cc4ccccc4CN3)CC2)cc1	0	0	0	-88	0	0
CCOc1ccc(C(=O)C(C)OC(=O)Cn2[nH]c(=O)c3ccccc3c2=O)cc1 (stereo not given)	0	0	0	-73	0	0
CCOC(=O)C1(CCc2ccccc2)CCN(C2Cc3ccccc3C2)CC1	?	0	0	-79	0	0
SMILES	hERG WT inh	S-ASM inh	uPA generation	KCNH2 3.1 block	Mm-Cpn inhibitor	p53 reactivator
COc1ccc(N2CC(O)(c3ccc(C)cc3)[N+]3=C2CCCC3)cc1 (stereo not given)	0	0	0	0	0	0
Nc1cccc2cc(S(=O)(=O)O)ccc12	0	0	0	0	-	-
Cc1c(C(=O)N(C)C)c2ccc(Cl)cc2n1O	0	0	0	-107	0	0
CCOc1ccc(Br)cc1S(=O)(=O)Nc1cccc(S(=O)(=O)N2CCOCC2)c1	-223	0	0	0	-	-
Cc1ccc(S(=O)(=O)N2CCOCC2)cc1C(=O)NCCCn1ccnc1	-90	0	0	0	0	0
CC(C)(O)C(=O)NNC(=S)Nc1cccc(C(F)(F)F)c1	0	0	0	-94	0	0
Cc1ccc(CN2CCN(Cc3cccn3-c3ccccn3)CC2CCO)cc1 (stereo not given)	-76	0	0	-72	0	0
CCCN(CC1CC1)C(=O)CCc1nnc(CCc2c[nH]c3ccccc23)o1	0	0	0	-98	0	0
COc1cc(OC)cc(C(=O)N2CCN(C(=O)c3ccc(OC)c(OC)c3)CC2)c1	0	0	0	0	0	0
Cc1ccccc1CNC(=O)C1CCCN(c2nnc(C)c3c(C)n(-c4ccccc4)nc23)C1 (stereo not given)	0	0	0	-71	0	0
COc1ccc2sc(-c3ccc(S(C)(=O)=O)cc3)c(-c3ccc(SC)cc3)c2c1	0	0	0	0	20µM	0
CC(C)CCN(N=O)[C@@H](Cc1ccccc1)CN(N=O)[C@@H](Cc1ccccc1)CN(C)N=O	0	0	0	-113	-	0
Cc1ccccc1-n1nnnc1Sc1nnnn1-c1ccccc1	0	0	0	0	0	0
CCc1ccc2nc(N(CCCN(C)C)C(=O)c3ccc(S(=O)(=O)N(C)C4CCCCC4)cc3)sc2c1	0	0	0	-72	0	0
O=C(Nc1cccc(-n2cnnn2)c1)c1cc(Cl)ccc1Cl	0	0	0	0	0	0
Cc1ccc(CNC(=O)CCc2c(C)nc3c(c(C)nn3-c3ccc(C)cc3)c2C)cc1	0	0	?	0	0	0
O=C1c2cccc3c([N+](=O)[O-])ccc(c23)C(=O)N1O	-197	0	?	0	0	?
Cc1ccc(S(=O)(=O)N2C[C@@H]3CCCC[C@@H]3[C@@H](C)[C@H]2c2cn(Cc3ccccc3)c3ccccc23)cc1	0	0	?	0	0	0
CCN(CC)CCSc1nnc2c3cc(C)ccc3n(Cc3ccccc3)c2n1	0	0	0	0	0	0
O=[N+]([O-])c1ccc(/C=N\N2CCN(Cc3ccccc3Cl)CC2)cc1	0	-	-	0	-	-
c1cncc(CSc2nnc3ccc(-c4ccncc4)nn23)c1	-79	0	0	0	0	?
Cc1ccnc(Nc2nc(-c3ccc(O)c(O)c3)cs2)c1	0	0	0	0	0	0
Clc1cccc(CSc2nc3ccncc3[nH]2)c1	0	0	4.5µM	0	0	?
CCOc1ccc(CSC2=NCCN2)cc1[N+](=O)[O-]	0	0	0	-91.3	0	0
C#Cc1cccc(C(=O)N(Cc2cccnc2)CC2CCCN(C3CCCCC3)C2)c1 (stereo not given)	0	-	-	0	-	-
SMILES	hERG WT inh	S-ASM inh	uPA generation	KCNH2 3.1 block	Mm-Cpn inhibitor	p53 reactivator
O=C(Nc1ccccc1N1CCOCC1)c1ccc(Cl)nc1	0	0	0	-105	0	0
COc1ccc(C(CNC(=O)c2cccc(S(=O)(=O)Nc3ccc(F)cc3)c2)N2CCCCC2)cc1 (stereo not given)	0	0	0	0	-	-
Nc1ccccc1SC(CC(=O)c1ccccc1)c1ccccc1 (stereo not given)	0	-	-	0	-	-
CCn1c(O)c(N=NC(=O)CNC(=O)c2ccco2)c2ccccc21	0	0	?	0	0	0
CCCCCCN1C=C/C(=C\C=C(C#N)C#N)c2ccccc21	-148	0	0	-105	0	0
CCCCOc1ccc(CSC2=NCCN2)cc1[N+](=O)[O-]	0	0	6.31µM	?	0	0
